Screens from PubChem.
DNA Pol III inh: blocks replication by bacterial DNA polymerase III holoenzyme | reconstituted DNA polymerase III holoenzyme replication, biochemical | Potency, µM (titrated, usually from 57.1 µM) | 0.25% of 71,000 active
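Reconstituted *E. coli* holoenzyme (0.35 nM Pol III, 1 nM beta, 154 nM SSB, 2 nM primase) was preincubated with compound for 15 min at RT. Synthesis on 1.4 nM ssM13Gori ran 35 min, then was stopped with PicoGreen/EDTA and read as dsDNA fluorescence.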
ALOX15 inhib: blocks human 15-lipoxygenase activity; Potency, µM (doses to about 57.1 µM), most hits filed as inhibitors; 1.4% of 74,000 active; AID 887; purified 15hLO-1, xylenol orange hydroperoxide absorbance; note: nearly all actives have a fitted effect of over 55% in size
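Quantitative HTS in 25 mM Hepes pH 7.5 containing 0.01% Triton X-100: human 15hLO-1 at 40 nM, arachidonic acid at 50 uM, 6 min turnover. Product quantified via ferrous oxidation/xylenol orange, 573:405 nm absorbance ratio.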
Caspase-1 inhib: allosteric or competitive inhibitors of human caspase-1. P29466. Caspase-1 enzyme, Ac-WEHD-AFC fluorogenic rate. Potency, µM (doses to about 57.5 µM), most hits filed as inhibitors. 0.03% of 75,000 active
Target sequence (P29466 120-297 limits assumed): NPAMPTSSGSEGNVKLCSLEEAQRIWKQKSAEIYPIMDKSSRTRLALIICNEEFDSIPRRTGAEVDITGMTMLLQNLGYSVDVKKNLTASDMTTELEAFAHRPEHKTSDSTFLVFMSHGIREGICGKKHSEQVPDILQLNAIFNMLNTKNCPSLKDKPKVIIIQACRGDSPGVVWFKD
Target sequence (P29466 317-404 limits assumed): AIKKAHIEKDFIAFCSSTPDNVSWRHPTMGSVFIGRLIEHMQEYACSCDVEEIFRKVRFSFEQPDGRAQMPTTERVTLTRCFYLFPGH
Casp7 inh: blocks human caspase-7 allosterically or competitively; recombinant caspase-7, Ac-DEVD-AFC fluorescence rate; Potency, µM (doses to about 57.5 µM), usual class: inhibitors; 0.02% of 75,000 active; P55210; active = well fitted inhibition curve with a large enough effect in the main read-out, with a control signal flat, not every such curve was filed as active; inconclusive = small, poorly fitted or top-dose-only effect, or a change in a side signal
Target sequence (P55210 24-198 limits assumed): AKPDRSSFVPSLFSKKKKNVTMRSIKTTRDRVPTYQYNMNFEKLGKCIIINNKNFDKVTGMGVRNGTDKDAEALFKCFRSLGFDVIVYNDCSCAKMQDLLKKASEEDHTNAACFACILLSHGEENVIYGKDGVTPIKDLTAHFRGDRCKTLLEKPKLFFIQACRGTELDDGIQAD
Target sequence (P55210 207-303 limits assumed): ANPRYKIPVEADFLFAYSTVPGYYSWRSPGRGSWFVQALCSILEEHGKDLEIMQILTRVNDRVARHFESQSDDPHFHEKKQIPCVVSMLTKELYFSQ
Tau filament bind: tau filament binding. recombinant tau filaments, thioflavin S fluorescence, 15 h; filaments grown with octadecylsulfate alongside compound. 2% of 71,000 active. Potency, µM (doses to about 57.1 µM). P10636. AID 596;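 note: actives lower thioflavin S fluorescence by blocking filaments or displacing dye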
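Thioflavine S fluorescence (ex 450, em 510 nm) reports filaments formed from 1 uM human tau plus 30 uM ODS over 15 h at 37 C (10 mM HEPES pH 7.4, 100 mM NaCl, 5 mM DTT); compounds displacing dye or blocking filaments lower signal.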
Numbers stand for hits; – = inactive; ? = inconclusive; · = no result given; ! = repeats disagree; [ ] = another dose, or the depositor's remark. The list is not random: actives were taken first. Their share in the collection is about 3.2%. Unless noted, calls come from the whole dose curve; as a rule, active = well fitted curve in the direction sought with a large enough effect; inconclusive = small, poorly fitted or top-dose-only effect, or another doubt; inactive = no such curve, though single readings can be large; an effect the other way counts as inactive or inconclusive.

SMILES	DNA Pol III inh	ALOX15 inhib	Caspase-1 inhib	Casp7 inh	Tau filament bind
Oc1ccc2c(c1)oc1cc(O)ccc12	–	13µM	–	–	–
NCCSCCC(=O)O	–[11.4 µM]	–[11.4 µM]	–[11.5 µM]	–[11.5 µM]	–[11.4 µM]
FC(F)(F)c1cc(NC(=S)N2c3ccccc3-n3cccc3[C@H]2c2cccnc2)cc(C(F)(F)F)c1	–[11.4 µM]	–[11.4 µM]	?	?	–[11.4 µM]
C1=C(c2ccccc2)CCN(c2nc3ccccc3n3cnnc23)C1	–	?	–	–	–
COc1ccc(-c2cc(C(F)(F)F)n3nc(C(=O)Nc4cc(C)on4)cc3n2)cc1OC	–	–	–	–	1.6µM
O=c1c2ccccc2sc2nc(C3CCCCC3)n(Cc3ccco3)c(=O)c12	–	–	–	–	10µM
N#CC1=C2SCN(Cc3ccco3)CN2C(=O)CC1c1ccc(Cl)cc1 (stereo unspecified)	–	12.6µM	–	–	?
N#CC(C(=O)NC1CCCCC1)c1nc2ccccc2nc1N1CCN(c2ccc(F)cc2)CC1 (stereo unspecified)	–	–	–	–	–
CC(=O)C1=C(C)NC(SCC(=O)c2ccc(Cl)cc2Cl)=C(C#N)C1c1ccco1 (stereo unspecified)	–	12.6µM	·	?	–
Nc1nc2ccccc2[nH]1	–	–	–	–	–
O=C1CCCC2=C1C(c1ccco1)Nc1ccc(C(=O)c3ccccc3)cc1N2 (stereo unspecified)	–	2.51µM	–	–	6.31µM
C[C@@H](c1ccccc1)N1C(=O)[C@H]2[C@H]3[C@H](O)[C@H](O)C/C(=N/NC(=O)OCc4ccccc4)[C@H]3CC[C@@H]2C1=O	·	–[11.4 µM]	–[11.5 µM]	–[11.5 µM]	·
O=c1c2ccccc2nc(-c2ccccc2)n1CCN1CCOCC1	–	–	–	–	–
CC(=O)/C(=C\c1ccccc1F)C(=O)c1ccccc1	–[11.4 µM]	–[11.4 µM]	–[11.5 µM]	–[11.5 µM]	–[11.4 µM]
Nc1nc(-c2c[nH]c3ccccc23)cs1	–	?	–	–	25.1µM
COc1ccc(-c2n[nH]c(=S)n2C2CCCCC2)cc1	–	?	–	–	–
N=C(N)C(N=Nc1ccccc1)C(=N)N (stereo unspecified)	–[11.4 µM]	–[11.4 µM]	–[11.5 µM]	–[11.5 µM]	?
NCS(=O)(=O)O	–[11.4 µM]	–[11.4 µM]	–[11.5 µM]	–[11.5 µM]	–[11.4 µM]
Cc1ccc(CCNC(=O)C2CCCN2S(=O)(=O)c2ccc3c(c2)CCC(=O)N3)cc1 (stereo unspecified)	–	–	–	–	–
Cc1cc(C)c(/C=C2/C(=O)Nc3ccccc32)[nH]1	–	?	–	–	1µM
Cc1cc(C)c2nc(N3CCCC(C(=O)N4CCC(C(N)=O)CC4)C3)sc2c1 (stereo unspecified)	–	–	–	–	–
N[C@H](Cc1c[nH]c2ccccc12)C(=O)O	·	–	–	–	·
CC(=O)C1=C(C)NC(SCC(=O)c2ccccc2)=C(C#N)C1c1ccco1 (stereo unspecified)	–	?	·	?	–
CN(C)c1nc(-c2cccc(NS(C)(=O)=O)c2)nc2ccccc12	–	–	–	–	–
CCN(CC)CCNC(=O)CCCCn1c(=S)[nH]c2c([nH]c3ccc(OC)cc32)c1=O	–	13µM	–	–	–
SMILES	DNA Pol III inh	ALOX15 inhib	Caspase-1 inhib	Casp7 inh	Tau filament bind
S=C(c1ccc(-c2cc(Cl)ccc2Cl)o1)N1CCOCC1	·	?	–	–	·
CO[C@H]1COC(=O)[C@H](C)NC(=O)[C@@H](C)COC(=O)C/C=C\[C@@H]1C	·	–[11.4 µM]	–[11.5 µM]	–[11.5 µM]	·
CC(=O)OC[C@H]1O[C@@H](ON=C(C)C)[C@H](OC(C)=O)[C@@H](OC(C)=O)[C@H]1OC(C)=O	·	–[11.4 µM]	–[11.5 µM]	–[11.5 µM]	·
CC(C)CO/N=C1/[C@H]2O[C@@H]2[C@@H](O)[C@H]2[C@H]1CCn1c(=O)n(Cc3cc4c(cc3Cl)OCO4)c(=O)n12	·	–[11.4 µM]	–[11.5 µM]	–[11.5 µM]	·
C=CCOc1ccc(C2c3c(oc4ccccc4c3=O)C(=O)N2CCCN2CCOCC2)cc1 (stereo unspecified)	–	–	–	–	?
CC(=O)c1cccc(NC(=O)Cc2cccs2)c1	–[11.4 µM]	?	–	–	3.98µM
CN(C)c1nc(-c2cccnc2)nc2ccccc12	–	–	–	–	–
O=S(=O)(NCCOC12CC3CC(CC(C3)C1)C2)c1cccc2nsnc12	–	–	–	–	15.8µM
CC1(C)CC(=O)C2=C(C1)Nc1[nH]c(=S)[nH]c(=O)c1C2c1ccccc1 (stereo unspecified)	·	?	–	–	·
Cc1cc(Nc2cccc(F)c2)nc(-c2ccccc2O)n1	–	10µM	–	–	–
O=C1C2C3CCCC3=C3CCCC3C2C(=O)N1c1ccc(F)cc1 (stereo unspecified)	–	3.16µM	?	–	–
CN(C)CCCN1c2ccccc2Sc2ccc3ccccc3c21	–[11.4 µM]	–[11.4 µM]	–[11.5 µM]	–[11.5 µM]	2.51µM
CC(=O)C1=C(C)NC(SCC(=O)c2ccccc2)=C(C#N)C1CC(C)C (stereo unspecified)	–	3.98µM	–	–	–
N[C@@H]1C=CC=C(C(=O)O)C1	–	–	–	–	–
CN1CCC(CNC(=O)c2ccc(Cc3nc4ccccc4[nH]3)cc2)CC1	·	–	–	–	·
CS(=O)(=O)Nc1ccc(Nc2c3ccccc3nc3ccccc23)cc1	–[11.4 µM]	–[11.4 µM]	·	?	1.58µM
COC(=O)CCCCC(=O)C1C(=O)CC(C)(C)C(C(=O)OC)C1=O (stereo unspecified)	–	–	–	–	–
O=C(Nc1ccc(Cl)cc1C(=O)Nc1ccccn1)c1ccco1	–	0.16µM	–	–	–
c1ccc2c(NC3CC3)nc(-c3ccoc3)nc2c1	–	?	–	–	?
CCC1(C)Cc2c(C#N)c(N)n(-c3ccccc3)c(=O)c2CO1 (stereo unspecified)	–	–	–	–	–
CSc1nnc2n(-c3ccccc3)c(=O)c3c4c(sc3n12)CCC4	–	2.5µM	–	–	–
CCOC(=O)NC1(NC2CCCCC2)Oc2ccccc2O1	–	25.1µM	–	–	–
COc1cc(/C=C(\C#N)C(=O)c2ccc(O)c(O)c2)cc(I)c1O	–	1µM	–	–	–
O=[N+]([O-])c1ccc(Cl)c(CNc2ncnc3c2ncn3[C@@H]2CCCCO2)c1	–[11.4 µM]	–[11.4 µM]	–[11.5 µM]	–[11.5 µM]	–[11.4 µM]
OC12CCCCC1C(c1ccc3c(c1)OCO3)N(Cc1cccc(F)c1)CC2 (stereo unspecified)	–	–	–	–	15.8µM
SMILES	DNA Pol III inh	ALOX15 inhib	Caspase-1 inhib	Casp7 inh	Tau filament bind
COc1ccccc1NC(=O)c1sc2nc(-c3ccco3)ccc2c1N	–	–	–	–	–
O=C1c2ccccc2C(=O)N1Cc1ccc2c(c1)OCO2	–	–	–	–	–
N#CC1=C(N)SC2(CCCCC2)SC1c1ccccc1 (stereo unspecified)	–	25.1µM	–	–	20µM
COc1ccc(OC)c(-n2c(-c3cccc(O)c3)n[nH]c2=S)c1	–	2.5µM	–	–	–
S=C(c1ccc(-c2cccc(Cl)c2)o1)N1CCOCC1	–	?	–	–	16µM
O=C(COC(=O)c1cccc(S(=O)(=O)N2CCN(c3ccccc3)CC2)c1)NCc1ccco1	–	25µM	–	–	–
c1ccc(Nc2nc(-c3ccoc3)nc3ccccc23)cc1	–	–	–	–	13µM
Cn1cccc1C(=O)N1CCC2(CC1)CCN(c1ccc(-c3ccccc3)cc1)CC2	–	–	–	–	15.8µM
Cn1c(=O)c2cc(S(=O)(=O)N3CCOCC3)ccc2n(C)c1=O	–	–	–	–	–
O=C1C(C2=C(O)c3ccccc3C2=O)=Nc2ccccc21	–	–	–	–	6.31µM
